MEP2 TOR yeast: alters MEP2-GFP fluorescence in TOR pathway yeast screen | S. cerevisiae MEP2-GFP strain, flow cytometry GFP, 3 h; 100% = DMSO control level | GFP response vs DMSO, % at 10 µM | 330,000 tested, 0.51% active;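 active means GFP response versus DMSO above a set limit, roughly screen mean plus 3 SD, cut at about 180% in these data; inconclusive means fewer than 70 cells counted for a yeast strain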;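 further: median GFP fluorescence of the barcode-gated MEP2-GFP cells per well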
LAP4 TOR yeast: alters LAP4-GFP fluorescence in TOR pathway yeast screen; S. cerevisiae LAP4-GFP multiplex, flow cytometry GFP, 3 h; median GFP as percent of DMSO wells; GFP response vs DMSO, % at 10 µM; 320,000 tested, 0.34% active;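 active means GFP response vs DMSO above a set limit, about the screen mean plus 3 SD, cut at about 150% in these data; inconclusive means under 70 cell events counted for the yeast strain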
CIT2-GFP yeast: yeast TOR pathway CIT2-GFP modulation; S. cerevisiae CIT2-GFP strain, flow cytometry, 3 h; 100 means same as DMSO wells; GFP response vs DMSO, % at 10 µM; 320,000 tested, 0.065% active; AID 2029;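 active means GFP response relative to DMSO above a set limit, near the screen mean plus 3 SD, cut at about 150% in these data; inconclusive means Fewer than 70 cells measured for a yeast strain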;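 further: ratio of well median GFP fluorescence to mean of DMSO wells on the plate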
JMJD2C inh: blocks human GASC-1 demethylase activity; Q9H3R0; GST-JMJD2C(1-420) H3K9me3 demethylation, DELFIA europium; inhibition, % at 2.35 µM; 330,000 tested, 0.069% active;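 active means more than half of a compound's replicate wells show inhibition beyond 50%, single wells judged on their own value; inconclusive means some, but no more than half, of replicates pass 50% inhibition; inactive means no replicate passes 50% inhibition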;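 further: signal counts dimethyl H3K9 product captured on neutravidin plate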
Target sequence (Q9H3R0 1-420 limits assumed): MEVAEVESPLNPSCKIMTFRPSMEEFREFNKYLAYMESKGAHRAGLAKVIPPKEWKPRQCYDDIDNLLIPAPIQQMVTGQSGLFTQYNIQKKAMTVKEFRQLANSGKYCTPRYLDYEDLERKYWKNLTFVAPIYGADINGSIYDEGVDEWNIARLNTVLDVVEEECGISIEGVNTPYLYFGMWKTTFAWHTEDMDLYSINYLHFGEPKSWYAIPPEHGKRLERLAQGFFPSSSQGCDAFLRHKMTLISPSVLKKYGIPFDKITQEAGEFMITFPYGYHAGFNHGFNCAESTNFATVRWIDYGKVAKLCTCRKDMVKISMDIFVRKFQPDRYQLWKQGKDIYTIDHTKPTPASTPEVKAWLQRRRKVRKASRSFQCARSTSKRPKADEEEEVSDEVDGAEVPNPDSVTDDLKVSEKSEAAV
AGP1-GFP MLPCN: modulators of TOR pathway AGP1-GFP in S. cerevisiae | S. cerevisiae AGP1-GFP multiplex flow cytometry, 3 h; GFP as percent of DMSO wells | GFP response vs DMSO, % at 10 µM | 320,000 tested, 0.02% active | AID 2066;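 active means GFP response relative to DMSO above a set limit, near screen average plus 3 SD, cut at about 150% in these data; inconclusive means fewer than 70 cells counted for the yeast strain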;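 further: median GFP channel fluorescence of the gated AGP1 strain per well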
RPL19A-GFP yeast: alters RPL19A-GFP fluorescence in TOR pathway yeast screen; S. cerevisiae RPL19A-GFP strain, flow cytometry, 3 h; stronger effect = lower value; percent response vs DMSO, % at 10 µM; 330,000 tested, 0.3% active;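 active means percent response vs DMSO below 50%; inconclusive means fewer than 70 events counted for the yeast strain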;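 further: median channel GFP fluorescence of the barcoded RPL19A-GFP strain; lower means less RPL19A-GFP as with rapamycin TOR inhibition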
LAP4-GFP pick2: yeast LAP4-GFP modulation, second cherry pick. S. cerevisiae LAP4-GFP strain, flow cytometry GFP, 3 h. 590 tested, 20% active. AID 2621. GFP response vs DMSO, % at 10 µM. shares compounds with LAP4 TOR yeast;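 active means GFP signal as percent of the solvent control above about 150%, meaning raised reporter expression, limit read from the data; inconclusive means fewer than 70 cells counted in the well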
MEP2 cherry2: reconfirmed MEP2-GFP TOR pathway modulator in yeast; shares compounds with LAP4 TOR yeast; GFP response vs DMSO, % at 10 µM; S. cerevisiae MEP2-GFP strain, flow cytometry GFP, 3 h; 590 tested, 10% active;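 active means GFP signal above 150% of the solvent control wells, that is a rise of more than half; inconclusive means fewer than 70 yeast cells counted in the well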;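 further: median channel GFP fluorescence of all gated yeast cells per well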
RPL19A GFP CP2: yeast RPL19A-GFP TOR reporter modulation, second cherry pick. AID 2623. 590 tested, 3% active. GFP response vs DMSO, % at 10 µM. shares compounds with LAP4 TOR yeast. S. cerevisiae RPL19A-GFP strain, flow cytometry GFP, 3 h; stronger effect = lower value; 100% means same as DMSO wells;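 active means under 65% GFP response relative to DMSO; inconclusive means yeast strain with under 70 measured events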;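 further: median GFP channel fluorescence per well over the all cells gate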
CIT2 GFP CP2: reconfirmed modulator of CIT2-GFP TOR reporter in yeast. shares compounds with LAP4 TOR yeast. S. cerevisiae CIT2-GFP strain, flow cytometry GFP, 3 h; DMSO control wells read 100%. GFP response vs DMSO, % at 10 µM. 590 tested, 8% active. AID 2624;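 active means GFP response vs DMSO above about 150%, limit read from the data; inconclusive means fewer than 70 events counted for a yeast strain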;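 further: median green fluorescence per well over all gated yeast cells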
AGP1 GFP CP2: second confirmation of modulators of TOR reporter AGP1-GFP in yeast | shares compounds with LAP4 TOR yeast | S. cerevisiae AGP1-GFP strain, flow cytometry GFP, 3 h | percent response vs DMSO, % at 10 µM | 590 tested, under 10 active;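 active means over 150 percent of DMSO response; inconclusive means yeast strain measured with under 70 events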;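 further: median GFP channel fluorescence over all cells without mother daughter split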
s288c autofluor: counter-screen for compound autofluorescence in yeast s288c cells; shares compounds with LAP4 TOR yeast; S. cerevisiae s288c, 520 nm autofluorescence, flow cytometry, 3 h; stronger effect = higher value; zero means same as solvent-only cells; fluorescence change (kMESF span) at 33 µM; 610 tested, under 10 active; AID 2757;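 active means fluorescence span over the dose series, or activity score, above about 33, limit read from the data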
s288c autofl DR: counter-screen for autofluorescence of TOR hits in yeast s288c; shares compounds with LAP4 TOR yeast; S. cerevisiae s288c parental, compound autofluorescence, flow cytometry, 3 h; fluorescence change (span) at 33 µM; 110 tested, under 10 active; AID 488829;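 active means fluorescence change span, or the activity score built from it, above 25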
TORC1 bypass gr: wildtype yeast growth loss with TORC1 bypass cells unaffected; shares compounds with LAP4 TOR yeast; S. cerevisiae BY4741 spot growth rating, 48-72 h; stronger effect = lower value; growth rating (0-3) at 30 µM; 120 tested, under 10 active;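 active means growth rating at most 1 for wild type yeast while the TORC1 bypass strain still grows fully, rated 3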
Hits are given with their value; - = inactive; ? = inconclusive; . = no result given; + = active, no number; [ ] = another dose, or the depositor's remark. A selection: hits, their analogues and other compounds. The true share with any hit is near 0.97%.

SMILES	MEP2 TOR yeast	LAP4 TOR yeast	CIT2-GFP yeast	JMJD2C inh	AGP1-GFP MLPCN	RPL19A-GFP yeast	others
COc1ccc(C(=O)c2ccccc2)c(OCC(=O)NC2CC2)c1	-	-	-	-	-	-	LAP4-GFP pick2=-;MEP2 cherry2=-;RPL19A GFP CP2=-;CIT2 GFP CP2=-;AGP1 GFP CP2=-
CN(C)NC(=S)Nc1ccc(S(=O)(=O)N2CCCCC2)cc1	-	-	-	-	-	-	LAP4-GFP pick2=-;MEP2 cherry2=-;RPL19A GFP CP2=-;CIT2 GFP CP2=-;AGP1 GFP CP2=-;s288c autofluor=-
CSc1ccccc1C(=O)OCC(=O)N1CCCC1=O	-	-	-	-	-	-
CCOc1ccc(NC(=O)CN(C)C(=O)c2ccc(C)o2)cc1OCC	-	-	-	-	-	-
COc1ccc(-c2csc(N3CCN(S(=O)(=O)c4ccc5c(c4)NC(=O)CO5)CC3)n2)cc1	-	-	-	-	-	-
O=C(CC(=O)c1ccccc1)Nc1cc(C(F)(F)F)ccc1Cl	-	-	-	-	-	-	LAP4-GFP pick2=-;MEP2 cherry2=-;RPL19A GFP CP2=-;CIT2 GFP CP2=-;AGP1 GFP CP2=-
O=C(NC1CCCc2ccccc21)c1ccccc1 (centres undefined)	-	-	-	-	-	-
CNc1nc(N)c([N+](=O)[O-])c(Nc2ccc(F)cc2)n1	.	.	.	.	.	.	s288c autofl DR=-;TORC1 bypass gr=-
CC(=O)Oc1ccc(C(=O)Nc2ccc(S(=O)(=O)N3CCOCC3)cc2)cc1	-	-	-	-	-	-
CCn1c(=O)c([N+](=O)[O-])c(N2CCN(Cc3ccc4c(c3)OCO4)CC2)c2ccccc21	-	-	-	-	-	-
O=C1OC(c2ccc(F)cc2)=C/C1=C\c1ccc([N+](=O)[O-])o1	647[may fluoresce green]	291[may fluoresce green]	217[may fluoresce green]	-	-	-	LAP4-GFP pick2=667;MEP2 cherry2=+;RPL19A GFP CP2=-;CIT2 GFP CP2=991;AGP1 GFP CP2=174
COc1ccc(CCn2c(=N)c(C(=O)NCCN3CCOCC3)cc3c(=O)n4cccc(C)c4nc32)cc1OC	-	-	-	-	-	-
COc1cccc(C2Nc3ccccc3NC3=C2C(=O)CC(C)(C)C3)c1OC (centres undefined)	-	-	-	-	-	-
O=C(Nc1cccc(F)c1)c1ccc(-c2ccccc2Cl)o1	-	-	-	-	-	-
COC(=O)c1cc(C#N)c(SCc2ccccc2)nc1C	-	-	-	-	-	-
CC[C@]1(c2ccccc2OC)ON(c2ccccc2C(F)(F)F)C1=O	-	-	-	-	-	-	LAP4-GFP pick2=-;MEP2 cherry2=-;RPL19A GFP CP2=-;CIT2 GFP CP2=-;AGP1 GFP CP2=-;s288c autofluor=-
CC1CCN(C(=O)C2CCCN2S(=O)(=O)c2ccc(Cl)cc2)CC1 (centres undefined)	-	-	-	-	-	-
O=C1N(c2ccccc2C(F)(F)F)O[C@@]1(c1ccccc1)C1CCCCC1	-	-	-	-	-	-	LAP4-GFP pick2=-;MEP2 cherry2=-;RPL19A GFP CP2=-;CIT2 GFP CP2=-;AGP1 GFP CP2=-;s288c autofluor=-

Screens as filed in PubChem BioAssay.
